MOR-DOR ag = agonists of OPRM1-OPRD1 heterodimerization, primary screen, cell-based, luminescence | Mu-type opioid receptor (Homo sapiens) + Delta-type opioid receptor (Homo sapiens), … | cells | activation, % at 9.3 µM | 340,000 tested, 0.3% active | AID 504326, 2011; in the data active = activation above about 18%;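 also: 0% = vehicle-treated cells and 100% = reference agonist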
HTR5A inv ag = HTR5A inverse agonists in luminescence cell assay, primary screen, counter-screen for OPRM1-OPRD1 heterodimer inverse agonist project, full-deck HTS; inhibition, % at 9.3 µM; HTR5A cell line, inverse agonism; AID 504634, 2011; 5-hydroxytryptamine receptor 5A (Homo sapiens), P47898; 340,000 tested, 0.083% active; in the data active = inhibition mostly above about 23%, no sharp cut-off; inactive = mostly below about 18%;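 also: 0% = cells with DMSO and 100% = no-cell wells with DMSO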
m5-HT2A agonist = mouse Htr2a agonists via beta-arrestin recruitment, primary screen, cell-based, luminescence; 5-hydroxytryptamine receptor 2A (Mus musculus), P35363; CHO-K1 mHTR2A beta-arrestin complementation; percent of 30 µM serotonin response; activation, % at 7.6 µM; 360,000 tested, 0.66% active;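 active = activation above a run cutoff, the mean activation of all tested compounds plus 3 SD, cut at about 14% in these data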;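 also: 0% = plate median of compound wells and 100% = 30 µM serotonin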
OPRM1-OPRD1 inv = inverse agonists of MOR-DOR heterodimerization, primary screen, cell-based, luminescence. Mu-type opioid receptor (Homo sapiens) + Delta-type opioid receptor (Homo sapiens), …. cell-based MOR-DOR heterodimer luminescence, inverse agonism. inhibition, % at 9.3 µM. 340,000 tested, 0.21% active. AID 504357, 2011; in the data active = inhibition above about 22%, passing the limit was not always enough;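 also: 0% = cells with DMSO and 100% = wells without cells with DMSO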
HTR5A ag ctr = HTR5A agonists in luminescence cell assay, primary screen, counter-screen for OPRM1-OPRD1 heterodimer agonist project, full-deck HTS. 5-hydroxytryptamine receptor 5A (Homo sapiens), P47898. cell-based. activation, % at 9.3 µM. 340,000 tested, 0.61% active; in the data active = activation mostly above about 9.5%, no sharp cut-off; inactive = mostly below about 7.6%;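 also: 0% = cells with vehicle only and 100% = reference agonist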
MOR ag counter = OPRM1 agonists via beta-arrestin recruitment, confirmation, counter-screen for mouse HTR2A agonist project, cell-based, luminescence, single concentration; shares compounds with m5-HT2A agonist; U2OS OPRM1 beta-arrestin PathHunter; DMSO 0%, DAMGO 9.3 µM 100%; activation, % at 9.3 µM; 2,300 tested, 5.3% active; AID 624380, 2012;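 active = mean activation above the mean of DMSO-only wells plus 3 SD, cut at about 0.5% in these data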
Target sequence (P35372 whole entry, looked up): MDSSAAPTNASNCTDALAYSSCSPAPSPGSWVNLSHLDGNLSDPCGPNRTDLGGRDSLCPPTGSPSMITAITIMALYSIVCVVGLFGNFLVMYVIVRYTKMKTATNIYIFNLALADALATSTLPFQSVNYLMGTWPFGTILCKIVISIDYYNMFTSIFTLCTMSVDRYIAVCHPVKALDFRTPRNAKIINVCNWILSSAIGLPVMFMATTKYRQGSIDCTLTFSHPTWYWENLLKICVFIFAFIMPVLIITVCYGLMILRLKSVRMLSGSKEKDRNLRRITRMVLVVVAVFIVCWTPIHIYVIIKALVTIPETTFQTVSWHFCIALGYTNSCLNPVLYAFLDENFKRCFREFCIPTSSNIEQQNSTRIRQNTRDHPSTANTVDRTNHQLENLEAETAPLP
m5-HT2A ag conf = mouse HTR2A agonists, beta-arrestin recruitment, confirmation, cell-based, luminescence, CHO-K1 PathHunter, triplicate; shares compounds with m5-HT2A agonist; DMSO 0%, 30 µM serotonin 100%; activation, % at 7.6 µM; 2,300 tested, 19% active;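 active = mean activation across triplicates above the hit threshold derived in the original primary screen, cut at about 15% in these data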
* hit, by the source's call. The list is not random: actives were taken first. Their share in the collection is about 1.6%.

Results for COc1ccc2c(c1)CC/C2=N\NC(=O)c1ccccc1 ?
MOR-DOR ag: 0; HTR5A inv ag: -11; m5-HT2A agonist: 15*; OPRM1-OPRD1 inv: -1; HTR5A ag ctr: 5; MOR ag counter: -1; m5-HT2A ag conf: -2

How did c1ccc(CCNc2ccc3nncn3n2)cc1 do in these assays?
MOR-DOR ag: -4; HTR5A inv ag: -11; m5-HT2A agonist: 16*; OPRM1-OPRD1 inv: 18; HTR5A ag ctr: 4; MOR ag counter: 0; m5-HT2A ag conf: -6

Results for COc1ccc(OC)c(C2=Nn3c(nnc3-c3cc(OC)c(OC)c(OC)c3)SC2)c1 ?
MOR-DOR ag: 2; HTR5A inv ag: -42; m5-HT2A agonist: 15*; OPRM1-OPRD1 inv: -11; HTR5A ag ctr: -2; MOR ag counter: 0; m5-HT2A ag conf: 7

Results for O=C1C=C(c2ccc(F)cc2OCc2ccccc2)C[C@@H](c2ccc(F)cc2)C1 ?
MOR-DOR ag: -3; HTR5A inv ag: -23; m5-HT2A agonist: 16*; OPRM1-OPRD1 inv: 12; HTR5A ag ctr: -3; MOR ag counter: -1; m5-HT2A ag conf: -9

What do the screens show for `COc1cc(C(=O)O/N=C2/C=C(C)C(=O)C=C2C)cc(OC)c1OC`?
MOR-DOR ag: -1; HTR5A inv ag: 10; m5-HT2A agonist: -2; OPRM1-OPRD1 inv: 7; HTR5A ag ctr: -2

How did Cn1cccc1/C=C1\SC(=O)N(c2ccc(O)cc2)C1=O do in these assays?
MOR-DOR ag: 1; HTR5A inv ag: -15; m5-HT2A agonist: 3; OPRM1-OPRD1 inv: -3; HTR5A ag ctr: -3

Results for CCOC(=O)C1(CC2CCCCO2)CCN(Cc2cccnc2)CC1 (stereo not drawn) ?
MOR-DOR ag: -2; HTR5A inv ag: -2; m5-HT2A agonist: 2; OPRM1-OPRD1 inv: 8; HTR5A ag ctr: 1

How did COc1cccc(-c2nc(CN3CCN(C(=O)c4ccco4)CC3)c(C)o2)c1OC do in these assays?
m5-HT2A agonist: 15*; MOR ag counter: -1; m5-HT2A ag conf: 43*

What do the screens show for `Oc1ccccc1-c1nc2cnccn2c1Nc1ccc2c(c1)OCCO2`?
MOR-DOR ag: -2; HTR5A inv ag: 0; m5-HT2A agonist: -6; OPRM1-OPRD1 inv: 10; HTR5A ag ctr: 6

What do the screens show for `CCOC(=O)CSc1nc2c(sc(=S)n2-c2ccc(OCC)cc2)c(=O)[nH]1`?
MOR-DOR ag: 0; HTR5A inv ag: 9; m5-HT2A agonist: -2; OPRM1-OPRD1 inv: 2; HTR5A ag ctr: -6

Results for Fc1ccc(F)c(CN2CCN(c3ncccn3)CC2)c1 ?
MOR-DOR ag: -1; HTR5A inv ag: -39; m5-HT2A agonist: 44*; OPRM1-OPRD1 inv: 4; HTR5A ag ctr: 0; MOR ag counter: -1; m5-HT2A ag conf: 101*

What do the screens show for `O=C(NCCCN1CCOCC1)c1ccc(CS(=O)(=O)Cc2ccc(Cl)cc2)o1`?
MOR-DOR ag: -1; HTR5A inv ag: 5; m5-HT2A agonist: -4; OPRM1-OPRD1 inv: 7; HTR5A ag ctr: 2

Results for CCN1CCc2c(C#N)c(N3CCCCC3)nc(NCc3ccccc3)c2C1 ?
MOR-DOR ag: 5; HTR5A inv ag: -29; m5-HT2A agonist: -11; OPRM1-OPRD1 inv: -34; HTR5A ag ctr: 1

How did COc1ccc(OC)c(-c2cc(C(=O)N3CCN(c4ccccc4)CC3)no2)c1 do in these assays?
MOR-DOR ag: 2; HTR5A inv ag: -36; m5-HT2A agonist: 27*; OPRM1-OPRD1 inv: -10; HTR5A ag ctr: 12; MOR ag counter: -1; m5-HT2A ag conf: -5

Results for CCN(C[C@H]1N[C@@](C)(C(=O)OC)[C@H]2C(=O)N(C)C(=O)[C@@H]12)C(=O)Nc1ccc(Cl)cc1 ?
MOR-DOR ag: -1; HTR5A inv ag: -2; m5-HT2A agonist: 37*; OPRM1-OPRD1 inv: 6; HTR5A ag ctr: 1; MOR ag counter: 0; m5-HT2A ag conf: -1

How did Cc1cc(NC(=O)c2ccc3sc([C@@H]4O[C@H](CO)[C@H](O)[C@H](O)[C@H]4O)nc3c2)no1 do in these assays?
m5-HT2A agonist: 21*; MOR ag counter: 0; m5-HT2A ag conf: -2

How did CC(=O)C1=C(O)C(=O)OC1c1ccc(Cl)cc1 (stereo not drawn) do in these assays?
MOR-DOR ag: 1; HTR5A inv ag: -8; m5-HT2A agonist: 16*; OPRM1-OPRD1 inv: -3; HTR5A ag ctr: 7; MOR ag counter: 0; m5-HT2A ag conf: 0

Results for CCN(CC)S(=O)(=O)c1ccc(C(=O)NC(C)(C)C)cc1 ?
MOR-DOR ag: -1; HTR5A inv ag: -3; m5-HT2A agonist: 6; OPRM1-OPRD1 inv: 6; HTR5A ag ctr: 1

What do the screens show for `CC1(C)Oc2ccc3ccc(=O)oc3c2/C(=C/Nc2ccc(O)cc2)C1=O`?
MOR-DOR ag: 15; HTR5A inv ag: 5; m5-HT2A agonist: 5; OPRM1-OPRD1 inv: -75; HTR5A ag ctr: 2

How did Cc1ccc(NC(=O)CCC(=O)OCC(=O)c2ccc(Oc3ccc([N+](=O)[O-])cc3)cc2)cc1 do in these assays?
MOR-DOR ag: -3; HTR5A inv ag: 10; m5-HT2A agonist: -2; OPRM1-OPRD1 inv: 12; HTR5A ag ctr: -2

What do the screens show for `O=C(COC(=O)c1nn(-c2ccccc2C(F)(F)F)cc1O)c1ccc(OC(F)F)cc1`?
MOR-DOR ag: 1; HTR5A inv ag: 7; m5-HT2A agonist: -1; OPRM1-OPRD1 inv: -4; HTR5A ag ctr: -3

Results for O=C(NNc1cccc(Cl)n1)c1c(F)cccc1F ?
MOR-DOR ag: 0; HTR5A inv ag: 6; m5-HT2A agonist: 0; OPRM1-OPRD1 inv: -1; HTR5A ag ctr: 3

What do the screens show for `O=C(Nc1ccc(F)cc1)C1CC(=O)N(Cc2ccco2)C1` (stereo not drawn)?
MOR-DOR ag: -5; HTR5A inv ag: -16; m5-HT2A agonist: 6; OPRM1-OPRD1 inv: 26; HTR5A ag ctr: 7

What do the screens show for `Cc1ccc(SCc2cc(=O)[nH]c(N3CCN(Cc4ccccc4)CC3)n2)cc1`?
MOR-DOR ag: -4; HTR5A inv ag: 20; m5-HT2A agonist: 18*; OPRM1-OPRD1 inv: 16; HTR5A ag ctr: 1; MOR ag counter: -1; m5-HT2A ag conf: 12
